Test results from PubChem BioAssay.
Unmarked numbers belong to inactive results. The source made the active and inactive calls.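 How the source made its calls: active means thallium flux through the channel raised or lowered by more than 3 SD from vehicle-only wells, actives on both sides; inactive means the rest.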

Experiments:
Assay in all cases: modulators of BK channel variants, profiling panel, selectivity assay, cell-based, U2OS BacMam, thallium flux, beta subunits (AID 1259406);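 further: initial slope of Thallos dye fluorescence rise after thallium is added; log ratio against the mean of 0.3% DMSO vehicle wells on the same plate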
[1] = system: F380Y; conditions: at 30 µM
[2] = system: F380Y/beta1; conditions: at 30 µM
[3] = system: F380Y/beta2Delta; conditions: at 30 µM
[4] = system: F380Y/beta4; conditions: at 30 µM
[5] = biological target: Calcium-activated potassium channel subunit alpha-1 (Homo sapiens) + Leucine-rich repeat-containing protein 26 (Homo sapiens) (UniProt Q12791+Q2I0M4); conditions: F380Y/Slo1WT/gamma1, at 30 µM
[6] = system: R275C; conditions: at 30 µM
[7] = system: R275C/beta1; conditions: at 30 µM
[8] = system: R275C/beta2Delta; conditions: at 30 µM
[9] = system: R275C/beta4; conditions: at 30 µM
[10] = system: R275C/Slo1WT/beta2; conditions: at 30 µM

Calcium-activated potassium channel subunit alpha-1 (Homo sapiens) + Leucine-rich repeat-containing protein 26 (Homo sapiens), sequence (Q2I0M4 whole entry, looked up, one chain of several): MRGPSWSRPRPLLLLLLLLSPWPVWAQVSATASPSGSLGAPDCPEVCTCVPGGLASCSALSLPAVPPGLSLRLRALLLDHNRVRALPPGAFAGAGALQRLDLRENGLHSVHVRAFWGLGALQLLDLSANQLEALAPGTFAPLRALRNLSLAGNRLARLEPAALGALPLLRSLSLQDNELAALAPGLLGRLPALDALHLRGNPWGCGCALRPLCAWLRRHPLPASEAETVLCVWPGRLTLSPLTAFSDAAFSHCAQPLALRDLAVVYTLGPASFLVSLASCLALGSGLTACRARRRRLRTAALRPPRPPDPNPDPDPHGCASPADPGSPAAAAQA

Row | SMILES | log fold change Tl+ flux [1] | log fold change Tl+ flux [2] | log fold change Tl+ flux [3] | log fold change Tl+ flux [4] | log fold change Tl+ flux [5] | log fold change Tl+ flux [6] | log fold change Tl+ flux [7] | log fold change Tl+ flux [8] | log fold change Tl+ flux [9] | log fold change Tl+ flux [10]
1 | CCCn1c(=O)c(Br)cn(-c2ccccc2C)c1=O | -0.00732 | -0.0448 | -0.0565 | 0.00537 | -0.011 | 0.0371 | 0.0334 | -0.00562 | 0.00534 | 0.0347
2 | CN(C)C=Nc1cc(Cl)c(-n2cccc2)cc1Oc1ccc(Cl)cc1 | 0.0245 | 0.0128 | -0.0305 | -0.016 | 0.0223 | -0.0532 | -0.0556 | -0.0155 | -0.0061 | -0.0144
3 | CCOC(=O)C1CCC(C(=O)OCC)N1C(=O)Nc1ccc(Cl)cc1 (stereo not given) | 0.046 | 0.00842 | 0.0313 | -0.0525 | -0.0039 | 0.0639 | 0.0271 | 0.0385 | 0.0217 | -0.00903
4 | O=S(=O)(Cc1nc(-c2ccc3c(c2)OCCO3)cs1)c1ccccn1 | -0.0443 | -0.0373 | 0.0231 | -0.00916 | -0.0733 | -0.0303 | -0.0291 | 0.0317 | -0.00702 | -0.0322
5 | COC(=O)Cc1cccc2c(=O)c3ccccc3oc12 | 0.00439 | -0.00882 | 0.0497 | 0.0357 | 0.00575 | 0.0179 | -0.0476 | 0.00558 | 0.00377 | 0.049
6 | CC(=O)c1cc2cc(Cl)cc(Cl)c2oc1=O | 0.0337 | 0.0359 | -0.0227 | -0.0296 | -0.0196 | -0.0332 | 0.029 | 0.0111 | -0.0163 | -0.0243
7 | COC(=O)C(C#N)=C1NC(C)=NC(SC)=C1C#N | -0.0152 | 0.03 | -0.00376 | 0.021 | 0.0176 | -0.014 | -0.0163 | -0.0169 | -0.0352 | 0.0253
8 | CCOC(=O)c1sc(SC)nc1N | -0.000489 | -0.00635 | 0.00305 | 0.00634 | -0.00935 | 0.0886 (active) | -0.00543 | -0.0273 | -0.000536 | 0.0235
9 | Clc1ccc(-c2cnc(-c3ccc(Cl)cc3)o2)cc1 | 0.0159 | -0.0226 | 0.0345 | -0.00734 | -0.0607 | 0.0428 | 0.00118 | 0.0163 | 0.00237 | -0.017
10 | CCOC(=O)c1cnc(C(F)(F)F)nc1NN=Cc1c(Cl)cccc1Cl | -0.0741 | 0.0122 | -0.0116 | 0.00688 | -0.0599 | -0.0944 (active) | -0.124 (active) | -0.0798 | -0.0487 | -0.0141
11 | Cc1cc(C)c(C(=O)O)c(CC(C)(C)C(=O)O)c1 | 0.000395 | 0.016 | -0.00135 | -0.0155 | 0.0359 | 0.0232 | -0.00597 | 0.00899 | -0.0125 | 0.0267
12 | Cc1cc(C)n2nc(Sc3ncccc3[N+](=O)[O-])nc2n1 | 0.0293 | -0.0122 | -0.0308 | 0.00857 | 0.0468 | 0.0175 | -0.025 | -0.00322 | 0.00925 | 0.0318
13 | FC(F)(F)COc1ccc(-c2nnc(SCc3ccccc3C(F)(F)F)o2)cn1 | 0.00456 | -0.0223 | -0.0257 | -0.0497 | -0.0179 | -0.0108 | 0.0313 | -0.0204 | 0.0273 | 0.0157
14 | CC(C)(C)c1cc(-c2nc(-c3ccc(C(F)(F)F)cc3)no2)n(Cc2ccccc2)n1 | -0.0279 | -0.0164 | -0.0472 | 0.0114 | -0.0649 | 0.0485 | -0.0238 | -0.0138 | 0.0105 | 0.0318
15 | CCOC(=O)c1cc(CC)sc1NC(=O)C(Cl)(Cl)Cl | -0.00144 | 0.0314 | -0.028 | 0.0374 | 0.0144 | -0.0151 | -0.066 | 0.0214 | -0.00727 | -0.00449
16 | Cc1cc(C(=O)N2CCN(c3ncccc3C#N)CC2)no1 | -0.0195 | 0.00841 | -0.0191 | 0.032 | -0.00848 | 0.011 | 0.022 | 0.0483 | 0.00374 | 0.00615
17 | O=C(O)c1nnn(-c2ccccc2Oc2ccc(Cl)cc2Cl)c1-c1ccccc1 | 0.0736 | 0.343 (active) | 0.17 (active) | 0.243 (active) | 0.127 (active) | -0.021 | 0.297 (active) | 0.113 (active) | 0.287 (active) | 0.0348
18 | O=C(Nc1csc(Cc2c(Cl)cccc2Cl)n1)NN1CCOCC1 | 0.0786 | 0.0031 | 0.0515 | 0.11 (active) | -0.0174 | -0.0115 | 0.0073 | 0.0159 | 0.00549 | -0.0281
19 | CN(C)c1ccc(C=NNC(N)=S)c(Cl)c1 | 0.178 (active) | 0.329 (active) | 0.177 (active) | 0.174 (active) | -0.221 (active) | -0.509 (active) | -0.285 (active) | -0.0612 | -0.244 (active) | -0.154 (active)
20 | O=[N+]([O-])c1cnc(Sc2nccc(-c3cccnc3)n2)s1 | -0.00331 | 0.0246 | -0.0191 | 0.00729 | -0.074 | 0.0275 | 0.026 | -0.0186 | 0.0146 | -0.0189
21 | CCc1[nH]c(=S)[nH]c(=O)c1C#N | -0.0598 | 0.0419 | 0.0255 | 0.0765 | 0.0111 | 0.0263 | -0.0177 | 0.00491 | 0.0228 | 0.0561
22 | Cc1nn(Cc2nnc(-c3cc(C(F)(F)F)cc(C(F)(F)F)c3)o2)c(C)c1Br | -0.000532 | -0.0352 | -0.0793 | -0.0305 | -0.0495 | -0.0117 | -0.0379 | -0.0199 | 0.00363 | 0.0313
23 | CCOC(=O)c1ccc(N2CCOCC2)c(N=Cc2cc(Cl)cc(Cl)c2O)c1 | 0.0511 | 0.162 (active) | 0.0876 | 0.0975 (active) | 0.0345 | -0.00571 | 0.163 (active) | 0.0906 (active) | 0.128 (active) | 0.0153
24 | Cc1c(C)c(C)c(C(=O)c2ccccc2C(=O)NN)c(C)c1C | 0.0326 | 0.0715 | 0.00841 | 0.0586 | 0.0596 | 0.02 | 0.144 (active) | 0.0153 | 0.0879 (active) | 0.00811
